Bioassay records: PubChem BioAssay, National Center for Advancing Translational Sciences (NCATS)
The list is not random: actives were taken first. Their share in the collection is about 19%.
HT1080-NT tox: qHTS for induction of synthetic lethality in tumor cells producing 2HG: qHTS for the HT-1080-NT fibrosarcoma cell line | Potency, µM (top dose mostly 46.1 µM), without a hit: top-dose activity, negative = less viability, actives largely listed as cytotoxic | hit rate 1.6% among 360,000 | HT-1080-NT fibrosarcoma viability, CellTiter-Glo ATP luminescence, 48 h;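 note: NT is the 2HG producing partner of a matched IDH1 knockdown line; potency is the fitted concentration of half-maximal effect; 0% = DMSO-treated cells and -100% = media-only wells without cells; nearly all actives have a fitted effect of over 55% in size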
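A 48-hour cytotoxicity screen used HT-1080-NT cells plated 2 hours before compound delivery. ATP-based CellTiter-Glo luminescence measured viability, normalized to DMSO and no-cell controls.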
IL-1B inflam inh: qHTS for Inhibitors of Inflammasome Signaling: IL-1-beta AlphaLISA Primary Screen. THP-1 LPS/ATP IL-1B secretion, AlphaLISA, 16 h; active compounds read low. activity change, % at 57.5 µM. hit rate 4.7% among 360,000; in the data active = activity change below about -50%; inconclusive = mostly about -30% to -49%
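Secreted IL-1B measured by AlphaLISA bead assay after 16 h compound exposure of THP-1 cells; compounds (final up to 57.5 uM) added 1 h before LPS (250 ng/mL) and ATP (1.25 mM) stimulation; lower signal means less secretion.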
DT40 TDP1 CPT: qHTS for Inhibitors of human tyrosyl-DNA phosphodiesterase 1 (TDP1): qHTS in cells in presence of CPT | chicken DT40 Tdp1-/-;hTDP1 cells + 20 nM CPT, ATP luminescence, 48 h | Potency, µM (top dose mostly 46.2 µM), inactives show at the top dose activity change, negative = growth inhibition, actives largely listed as inhibitors | hit rate 12% among 420,000; note: potency is the fitted concentration of half-maximal effect; nearly all actives have a fitted effect of over 55% in size
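Chicken DT40 Tdp1-/- cells stably complemented with human TDP1 were seeded at 400 cells/well in medium containing 20 nM camptothecin, exposed to pin-transferred compounds, and grown at 37 °C for at least 48 hr. Viability was read as ATP luminescence.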
HT1080 IDH1KD tx: qHTS for induction of synthetic lethality in tumor cells producing 2HG: qHTS for the HT-1080-IDH1KD cell line; HT-1080 IDH1 knockdown viability, ATP luminescence, 48 h; Potency, µM (highest dose often 46.1 µM), without a hit: top-dose activity, negative = toxicity, actives largely listed as cytotoxic; hit rate 2% among 360,000; AID 686971, 2013;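 note: potency is the fitted concentration of half-maximal effect; 0% = DMSO wells and -100% = cell-free medium wells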
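IDH1KD HT-1080 cells, 750/well, RPMI + 5% FBS; compound pinned after 2 h settling; 48 h, 37 °C; CellTiter-Glo luminescence; % activity normalised to DMSO and no-cell wells; curves fitted, classed by r2 and efficacy.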
DT40 TDP1 no CPT: qHTS for Inhibitors of human tyrosyl-DNA phosphodiesterase 1 (TDP1): qHTS in cells in absence of CPT. DT40 Tdp1-/- hTDP1 cells, no CPT, ATP luminescence, 48 h. Potency, µM (series often up to 46.2 µM), for the others: at the highest dose activity change, negative = growth inhibition, hits mostly inhibitors. hit rate 15% among 420,000; note: potency is the fitted concentration of half-maximal effect; nearly all actives have a fitted effect of over 55% in size
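Growth kinetics read by CellTiter-Glo luminescence after ≥48 hr at 37 °C. Cells: DT40 Tdp1-/- stably carrying human TDP1, 400 per well, compound exposure in the absence of CPT (DMSO vehicle).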
* marks the source's active call; other numbers are inactive results; ? = inconclusive; . = not tested or not shown; [ ] = remark or other dose. Unless noted, calls come from the whole dose curve; as a rule, active = well fitted curve in the direction sought with a large enough effect; inconclusive = small, poorly fitted or top-dose-only effect, or another doubt; inactive = no such curve, though single readings can be large; an effect the other way counts as inactive or inconclusive. Unless noted, % is set by controls: 0 for no effect and ±100 for the full control effect.

SMILES	HT1080-NT tox	IL-1B inflam inh	DT40 TDP1 CPT	HT1080 IDH1KD tx	DT40 TDP1 no CPT
COc1ccc(CCNC(=O)C2CC3Cn4c(nc5cc(Cl)c(Cl)cc54)C3N2C)cc1 (stereo not given)	-0.4%	-0.1	20.6µM*	0.6%	?
CCCCCOC(=O)C1=C(C)Nc2nnnn2C1c1ccccc1Cl (stereo not given)	13µM*	8.8	?	20.6µM*	20.6µM*
Cc1ccc(Nc2ccc(C(F)(F)F)cc2[N+](=O)[O-])cc1	7.8%	-10.6	-20.4%	9.5%	-11.7%
CN(C)c1ccc(/C=N/NC(=O)c2ccc3c(c2)OCO3)cc1	-20.5%	-27.8	-24.2%	-2.8%	-7.1%
Cc1c(C=O)c2ccccn2c1C(=O)c1ccc(Cl)c([N+](=O)[O-])c1	1.2%	-12.5	?	-0.3%	16.4µM*
COc1ccccc1-c1noc2c1C(=O)N(C(=O)OC(C)(C)C)CC2	3.0%	20.5	-8.2%	-7.4%	-6.9%
CCOc1ccccc1C(=O)Nc1ccc(-n2nncc2C(C)(C)C)cc1	4.9%	14.6	20.6µM*	0.9%	14.6µM*
COC(=O)C1CCN(C(=O)CN2C(=O)NC(CC(C)C)C2=O)CC1 (stereo not given)	-3.2%	-11.0	0.5%	-5.2%	-5.9%
COc1ccc(Cl)cc1C(=O)Nc1cccnc1Cl	-1.3%	-19.0	5.9%	16.8%	-13.0%
Cc1ccc(C(c2sc3nc(-c4ccco4)nn3c2O)N2CCCC2)cc1 (stereo not given)	.	.	8.4%	.	0.7%
CN1CCN(C(=O)CCCN2C(=O)/C(=C/c3ccc(Cl)cc3)SC2=S)CC1	0.6%[9.24 µM]	-3.6	14.6µM*	-12.6%	11.6µM*
Cc1ncsc1C(=O)Nc1nc2c(s1)CCCC2	?	9.5	-29.1%	?	?
CCOC(=O)N1CCC(N2C(=O)c3ccccc3C2Nc2c(C)cccc2C)CC1 (stereo not given)	-3.2%	3.5	?	0.2%	?
COc1ccc(-c2c/c(=N\c3nc(-c4ccccc4)c(C)s3)c3ccccc3o2)cc1O	5.8µM*	18.4	5.8µM*	5.8µM*	4.11µM*
O=C(CCc1ccccc1)c1nnc(-c2ccccc2)o1	-4.7%	-52.5*	3.5%	25.7%	?
Cc1ccc(C(C)C)c(OCc2ccc(C(=O)N/N=C/c3ccc(O)c(O)c3)cc2)c1	-25.8%	-100.4*	2.31µM*	?	2.06µM*
COc1ccc(/C=N/n2cc(-c3ccccc3)nc2N)cc1	-13.8%	9.4	3.26µM*	-12.4%	5.17µM*
COc1cc(Cl)c(C)cc1NC(=O)COC(=O)c1cc[n+]([O-])cc1	13.9%	23.6	7.7%	23.8%	16.5%
COC(=O)CN1C(=O)C(O)(CC(=O)c2ccc(Br)cc2)c2ccccc21 (stereo not given)	6.1%	12.2	?	4.4%	?
NC(=O)c1ccccc1NC(=O)Cn1nc(Cc2cccnc2)c2ccccc2c1=O	.	.	-25.8%	.	?
C#CCNC(=O)C[C@@H]1C[C@@]2(C(=O)OCC)CCCC=C2N(CCCCCCCC)C1=O	?	?	16.4µM*	?	13µM*
Fc1cccc(Cc2c(-c3ccco3)nc3ccc(Br)cn23)c1	?	-24.0	16.4µM*	16.4µM*	16.4µM*
CC(=O)n1c2ccccc2c2ccccc21	8.5%	3.8	14.3%	3.1%	-19.8%
COc1ccc(C2c3c(-c4ccccc4O)n[nH]c3C(=O)N2CCc2ccc(OC)c(OC)c2)cc1 (stereo not given)	-26.3%	-51.4*	20.6µM*	?	23.1µM*
CNC(=O)c1ccc2nc(Cc3ccccc3)oc2c1	.	.	-15.2%	.	-16.4%
SMILES	HT1080-NT tox	IL-1B inflam inh	DT40 TDP1 CPT	HT1080 IDH1KD tx	DT40 TDP1 no CPT
CCOC(=O)c1sc(NC(=O)Nc2ccc(Cl)cc2)cc1C	?	-102.9*	5.8µM*	?	3.66µM*
Cc1csc(Nc2ccc(C(=O)O)cc2)n1	17.0%	-3.8	3.4%	-6.4%	-1.5%
CC(Oc1ccc2ccccc2c1)C(=O)NNC(=O)Nc1ccccc1F (stereo not given)	7.1%	-50.3*	-21.3%	-5.9%	-7.9%
COc1cccc(CC2(CO)CCCN(Cc3cnn(-c4ccccc4)c3)C2)c1 (stereo not given)	0.3%	?	?	-4.7%	25.9µM*
CC1CCc2[nH]c3ccc(C(=O)NCC4CCCO4)cc3c2C1 (stereo not given)	-11.4%	-51.3*	?	-11.6%	?
CCN(CC)S(=O)(=O)c1cc(Br)c(C)cc1OC	1.0%	10.5	?	-5.7%	?
Cc1cc(N2CCN(C(=O)c3ccco3)CC2)n2nc(-c3cccc(F)c3)cc2n1	2.3%	-23.7	?	5.9%	?
CCc1nnc2c3ccccc3nc(Nc3ccccc3OC)n12	.	.	-11.7%	.	?
Cc1ccc(CSc2nc3ccc(NC(=O)COc4ccccc4F)cc3s2)cc1	.	.	-29.3%	.	-26.9%
Cc1ccc(NC(=O)Cc2ccccc2F)cc1S(=O)(=O)N1CCCCCC1	-0.5%	-3.6	?	-24.3%	?
CC(C)C1C(=O)N(Cc2cn(Cc3ccco3)nn2)CCS(=O)(=O)N1Cc1ccc(-c2ccc(F)cc2)cc1 (stereo not given)	?	-14.8	?	?	20.6µM*
CC(C)c1nnc(NC(=O)CCS(=O)(=O)c2nc(-c3cccs3)cc(C(F)(F)F)n2)s1	?	-110.4*	2.91µM*	?	4.11µM*
COc1ccc(NC(=O)Cc2ccc(Cl)cc2)cc1NC(=O)c1ccco1	?	-55.9*	-28.6%	-23.5%	?
Cc1ccccc1CN1C(=O)c2ccccc2Sc2ccc(C(=O)NC3CCCCC3)cc21	.	.	14.6µM*	.	16.4µM*
CC(C)(C)CC(=O)Nc1cccc2c1CCCC2	5.9%	-7.9	-4.0%	10.0%	-13.0%
Cn1c(=O)c2c(nc(NCCc3ccccc3)n2Cc2ccc(Cl)cc2)n(C)c1=O	.	.	11.6µM*	.	10.3µM*
CN1C(C(=O)NCc2cccc(Br)c2)CC2Cn3c(nc4cc5ccccc5cc43)C21 (stereo not given)	5.8%	-3.1	?	1.4%	20.6µM*
